This note sets out measurements from PubChem BioAssay AID624331 (National Center for Advancing Translational Sciences (NCATS), 2012).

Records with an inconclusive call do not appear. A call without a number means that no potency is given here. Activity calls are given as the source filed them. The call rests on the fitted dose curve; in most records, active means well fitted activation curve with a large enough effect; inconclusive means small, poorly fitted or top-dose-only effect; inactive means no such curve, though single readings can be large or run the other way.

A short description of the test: qHTS assay for re-activators of p53 using a Luc reporter: Hit Validation with no p53 Expressed. The settings on record: p53-null cells, luciferase reporter counter-screen; series mostly up to 46.1 µM. The essentials:
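Counter-screen of primary hits in a cell line not transfected with p53, in Opti-MEM with 10% FBS; compounds at several concentrations (10 mM stock, 1:5; top 46.1 µM in well), 24 h at 37 deg C, 5% CO2. Luminescence read after 10 min with Amplite reagent.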
A general note: qHTS replaces the single test concentration by a dilution series.
Turning to `O=C(NCCC1=CCCCC1)c1ccc([N+](=O)[O-])cc1`, the Potency entry is “inactive”. Under `N#C/C(=C\c1ccc(OCc2ccc(Br)cc2)cc1)C(=O)Nc1cccc(C(=O)O)c1` stands “inactive”. Regarding `Cc1cnc(C(=O)OCC(=O)Nc2ccc(OCc3ccccc3)cc2)cn1`, the Potency entry was “inactive”. Under `S=c1[nH]nc(-c2ccco2)n1Cc1ccccc1` stands “inactive”. Under `Cc1cc([N+](=O)[O-])ccc1NC(=O)/C=C/c1cccs1` stands “inactive”; under `CN(NC1CC(=O)N(c2ccccc2)C1=O)c1ccccc1` (stereo not given), “inactive”. Take `CC(=O)N(C)c1ccc(NC(=O)CCN2C(=O)c3ccccc3C2=O)cc1`: the Potency entry was “inactive”. On to `Cc1cc(C(=O)N/N=C/c2cccn2C)n[nH]1`, for which the Potency entry is “inactive”. For `CN(C)c1ccc(CNC2CC(C)(C)NC(C)(C)C2)cc1`, the Potency entry is “inactive”. Consider `CC(C)CNC(=S)Nc1ccc(Oc2ccccc2)cc1`, for which the Potency result was “inactive”. As to `CCOC(=O)CC(=O)Nc1ccc(C(=O)OCC)cc1`, the Potency entry was “inactive”. Take `O=C(NC(=S)Nc1cccc(O)c1)C1CCCCC1`: the Potency result was “inactive”. Take `O=C(Nc1nnc(-c2cccs2)o1)c1cccc(C(F)(F)F)c1`: the Potency entry is “inactive”. With `CS(=O)(=O)N1CCC(C(=O)Nc2cc(Cl)c(Cl)cc2Cl)CC1`, the Potency entry was “inactive”. On to `CC(=O)Nc1ccc2oc(-c3ccccc3Br)nc2c1`, for which the Potency entry is “inactive”. For `O=c1[nH]c(N/N=C/c2ccc(O)cc2)nc2ccccc12`, the Potency result is “inactive”. In the case of `O=C(Nc1ccccc1Br)c1ccc(OC(=S)N2CCOCC2)cc1`, the Potency result is “inactive”.

With `N/C(=N\c1nc2ccccc2o1)NC(=O)c1ccc(F)cc1`, the Potency result is “inactive”. For `CCOc1ccc(N2C(=O)c3ccccc3NC2(C)CC)cc1` (stereo not given), the Potency result was “inactive”.

With `CCc1ccc(NC(=O)c2cnn3ccccc23)cc1`, the Potency result was “inactive”. In the case of `CC12CCC(C(=O)N(CSC(=S)N/N=C\c3ccccc3O)C1=O)C2(C)C` (stereo not given), the Potency entry was “inactive”. With `Cn1cc(Cl)c(C(=O)Nc2nc3ccccc3s2)n1`, the Potency entry is “inactive”.

Turning to `Cc1ccc(NC(=O)CCN2C(=O)c3cccc([N+](=O)[O-])c3C2=O)c(Br)c1`, the Potency result is “inactive”. With `COCCSc1nnc(NC(=O)CCS(=O)(=O)c2ccccc2)s1`, the Potency entry was “inactive”.

Consider `c1ccc2cc3c(NCCN4CCOCC4)ccnc3cc2c1`, for which the Potency entry is “inactive”.

For the compound `COc1ccc(CCNC2CCC(c3ccccc3)CC2)cc1` (stereo not given), the Potency result is “inactive”. As for `CCN(CC)C(=O)CSc1ncnc2c(-c3cccs3)nsc12`, the Potency entry was “inactive”. As to `COc1ccc(-c2cc(C(F)(F)F)nc(-n3ccnc3C)n2)cc1`, the Potency result is “inactive”. As for `O=C(NCCCNC1CCCCC1)c1ccc(/C=N/O)nc1`, the Potency result was “inactive”. For `Cc1ccc(-c2nc3ccccc3o2)cc1NC(=O)c1ccc2c(c1)OCO2`, the Potency result is “inactive”. As to `CCCCCc1nnc(NC(=O)C2CCCO2)s1` (stereo not given), the Potency result was “inactive”. `c1ccc2sc(-c3ccc4c(c3)OCO4)nc2c1`: the Potency result is “inactive”. For `Cc1ccc(NC(=O)c2cc(C)n(-c3ccccc3)c2C)cc1`, the Potency entry is “inactive”. In the case of `CC1CCc2c(sc(NC(=O)C3=COCCO3)c2C(N)=O)C1` (stereo not given) it was “inactive”; in that of `O=C(CSCC(=O)Nc1cccc([N+](=O)[O-])c1)Nc1ccccc1`, “inactive”; in that of `CCCCn1c(SCC(=O)N2CCCC2=O)nc2cc(S(N)(=O)=O)ccc21`, “inactive”.

For `COCCCN(C(C)=O)c1nc(-c2ccc(OC)cc2)cs1`, the Potency result is “inactive”. As for `C#CC(C)(CC)NC(=O)Cn1nnc(-c2ccc(S(C)(=O)=O)cc2)n1` (stereo not given), the Potency entry was “inactive”. Regarding `Cc1cc(C)nc(SCC(=O)OCC(=O)Nc2nc3ccccc3s2)n1`, the Potency result is “inactive”.

Regarding `COc1ccc(C(=O)C(CN2CCCC2)c2ccccc2)cc1` (stereo not given), the Potency entry is “inactive”.
